# Values joined by “and” are separate entries in the source; they are usually repeats but may differ in a detail not shown here. Equal entries are not always repeated. Results filed as inconclusive are left out. Active and inactive are the calls of the source. Unless noted, calls follow the shape of the dose curve; as a rule, active = well fitted curve in the direction sought with a large enough effect; inconclusive = small, poorly fitted or top-dose-only effect, or another doubt; inactive = no such curve, though single readings can be large; an effect the other way counts as inactive or inconclusive.
# What was measured:
# [1] = Quantitative High-Throughput drug screen in 47 multiple myeloma cell lines against the NCATS MIPE library collection: XG1_PLB cell viability assay (AID 1919866); also: nearly all actives have a fitted effect of over 35% in size; also: potency is read from the fitted curve at half-maximal effect
# Summary of the method: (§1)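 Myeloma cells (500/well) treated with MIPE 4.0 compounds for 48 h at 37 °C, 5% CO2. Viability read as ATP via CellTiter-Glo luminescence after 5 min at RT; DMSO-only wells = 100%, media-only = 0% viability.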
# [2] = Quantitative High-Throughput drug screen in 47 multiple myeloma cell lines against the NCATS MIPE library collection: VP6_DJ cell viability assay (AID 1919867); also: nearly all actives have a fitted effect of over 40% in size; also: potency is read from the fitted curve at half-maximal effect
# Summary of the method: as §1
# [3] = Quantitative High-Throughput drug screen in 47 multiple myeloma cell lines against the NCATS MIPE library collection: PE2_PLB cell viability assay (AID 1919869); also: nearly all actives have a fitted effect of over 35% in size; also: potency is read from the fitted curve at half-maximal effect
# Summary of the method: as §1
# [4] = Quantitative High-Throughput drug screen in 47 multiple myeloma cell lines against the NCATS MIPE library collection: PCM6_Riken cell viability assay (AID 1919870); also: nearly all actives have a fitted effect of over 30% in size; also: potency is read from the fitted curve at half-maximal effect
# Summary of the method: as §1
# [5] = Quantitative High-Throughput drug screen in 47 multiple myeloma cell lines against the NCATS MIPE library collection: RPMI8226_ATCC cell viability assay (AID 1919871); also: nearly all actives have a fitted effect of over 30% in size; also: potency is read from the fitted curve at half-maximal effect
# Summary of the method: as §1
# [6] = Quantitative High-Throughput drug screen in 47 multiple myeloma cell lines against the NCATS MIPE library collection: OPM2_DSMZ cell viability assay (AID 1919872); also: nearly all actives have a fitted effect of over 30% in size; also: potency is read from the fitted curve at half-maximal effect
# Summary of the method: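 Approved and investigational drugs from MIPE 4.0 were added by pin tool to 500 cells per well. After 48 hours at 37C, ATP-based CellTiter-Glo luminescence indicated remaining viability.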
# [7] = Quantitative High-Throughput drug screen in 47 multiple myeloma cell lines against the NCATS MIPE library collection: KMS11_JCRBsus cell viability assay (AID 1919873); also: nearly all actives have a fitted effect of over 50% in size; also: potency is read from the fitted curve at half-maximal effect
# Summary of the method: as §1
# [8] = Quantitative High-Throughput drug screen in 47 multiple myeloma cell lines against the NCATS MIPE library collection: KMS28BM_JCRB cell viability assay (AID 1919874); also: nearly all actives have a fitted effect of over 35% in size; also: potency is read from the fitted curve at half-maximal effect
# Summary of the method: as §1
# [9] = qHTS drug screen for cell cycle checkpoint inhibitors in PARPi-resistant BRCA-mutant ovarian cancer cell lines. (AID 1963452; calls by dose curve); conditions: PEO1/OlaR viability, CellTiter-Glo luminescence, 96 h, stronger effect = lower value
# Summary of the method: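 PEO1, PEO4 and PEO1/OlaR ovarian cancer cells, 600 per well, exposed 96 h at 37C to a dilution series. Viability read by CellTiter-Glo luminescence, normalized to DMSO and empty wells; activity summarized as Z-AUC.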
# [10] = qHTS for identification of novel therapeutic agents for treatment of microphthalmiaassociated transcription factor (MiT) renal cell carcinoma (RCC) (AID 1963991; calls by dose curve; also: potency is read from the fitted curve at half-maximal effect); conditions: CellTiter-Glo, 48 h; for z-score: stronger effect = lower value; for Potency: active = Z-AUC below -0.8 in all three lines
# Summary of the method: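 Viability of three TFE3-fusion renal carcinoma lines measured by CellTiter-Glo after 48 h treatment with each of 1912 compounds at 11 concentrations. Responses scaled between DMSO (100%) and empty wells (0%) before curve fitting.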
# [11] = qHTS profiling for inhibitors of Plasmodium falciparum proliferation (AID 504749); also: potency is read from the fitted curve at half-maximal effect; nearly all actives have a fitted effect of over 60% in size; conditions: P. falciparum in erythrocytes, SYBR Green DNA, 72 h
# Summary of the method: (§2)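 P. falciparum-infected erythrocytes (0.3% parasitemia, 2.5% hematocrit final) were exposed to compounds for 72 h at 37 C in 5% CO2, then lysed with SYBR Green buffer overnight at room temperature; parasite DNA fluorescence was normalized to artemisinin and DMSO controls.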
# 7G8 = assay: as above; conditions: P. falciparum in erythrocytes, SYBR Green DNA, 72 h; series mostly up to 28.7 µM
# Summary of the method: as §2
# AA1029 = assay: as above; conditions: P. falciparum in erythrocytes, SYBR Green DNA, 72 h; series mostly up to 28.7 µM
# Summary of the method: as §2
# AS120 = assay: as above; conditions: P. falciparum in erythrocytes, SYBR Green DNA, 72 h; series mostly up to 28.7 µM
# Summary of the method: as §2
# ATS189 = assay: as above; conditions: P. falciparum in erythrocytes, SYBR Green DNA, 72 h; series mostly up to 28.7 µM
# Summary of the method: as §2
# ATS95 = assay: as above; conditions: P. falciparum in erythrocytes, SYBR Green DNA, 72 h; series mostly up to 28.7 µM
# Summary of the method: as §2
# C2A = assay: as above; conditions: P. falciparum in erythrocytes, SYBR Green DNA, 72 h; series mostly up to 28.7 µM
# Summary of the method: as §2
# CP185 = assay: as above; conditions: P. falciparum in erythrocytes, SYBR Green DNA, 72 h; series mostly up to 28.7 µM
# Summary of the method: as §2
# [12] = measured here: PEO1 parental Z-AUC
# [13] = TFE3-RCC UOK109 viability, measured here: UOK109 Z-AUC
# [14] = TFE3-RCC viability, measured here: UOK124 Z-AUC
# [15] = TFE3-RCC viability, measured here: UOK145 Z-AUC
smiles,measurement,setting,value
COC(=O)C1=C(C)NC(C)=C(C(=O)OCCN2CCN(C(c3ccccc3)c3ccccc3)CC2)C1c1cccc([N+](=O)[O-])c1 (stereo unspecified),Potency,[1],inactive
same,Potency,[2],4.18 µM (active)
same,Potency,[3],inactive
same,Potency,[4],inactive
same,Potency,[5],inactive
same,Potency,[6],inactive
same,Potency,[7],inactive
same,Potency,[8],inactive
same,Z-AUC,[9],-0.27 (inactive)
same,Z-AUC,[9]; [12],-0.345
same,Z-AUC,[9]; measured here: PEO4 Z-AUC,0.196
same,z-score,[10]; [13],0.729
same,z-score,[10]; [14],0.516
same,z-score,[10]; [15],-0.011
same,Potency,[11]; parasite line A,3.16 µM (active)
same,Potency,[11]; parasite line B,3.98 µM (active)
same,Potency,7G8,1.41 µM (active)
same,Potency,AA1029,2.24 µM (active)
same,Potency,AS120,2 µM (active)
same,Potency,ATS189,1.58 µM (active)
same,Potency,ATS95,2.51 µM (active)
same,Potency,C2A,3.55 µM (active)
same,Potency,CP185,4.47 µM (active)
O=C(Nc1nc2cccc(-c3ccc(CN4CCS(=O)(=O)CC4)cc3)n2n1)C1CC1,Potency,[1],14.8 µM (active)
same,Potency,[2],18.7 µM (active)
same,Potency,[3],16.6 µM (active)
same,Potency,[4],16.6 µM (active)
same,Potency,[5],18.7 µM (active)
same,Potency,[7],13.2 µM (active)
same,Potency,[8],14.8 µM (active)
same,Z-AUC,[9],0.985 (inactive)
same,Z-AUC,[9]; [12],0.544
same,Z-AUC,[9]; measured here: PEO4 Z-AUC,0.638
CCC(=C(c1ccccc1)c1ccc(OCCN(C)C)cc1)c1ccccc1,Potency,[1],16.6 µM (active)
same,Potency,[2],20.9 µM (active)
same,Potency,[3],26.4 µM (active)
same,Potency,[4],23.5 µM (active)
same,Potency,[7],20.9 µM (active)
same,Potency,[8],20.9 µM (active)
Nc1nc(NCCNc2ncc(-n3ccnc3)c(-c3ccc(Cl)cc3Cl)n2)ccc1[N+](=O)[O-],Potency,[1],6.62 µM (active)
same,Potency,[2],7.43 µM (active)
same,Potency,[3],3.72 µM (active)
same,Potency,[4],2.35 µM (active)
same,Z-AUC,[9],0.218 (inactive)
same,Z-AUC,[9]; [12],0.907
same,Z-AUC,[9]; measured here: PEO4 Z-AUC,0.221
COC(=O)Nc1nc2ccc(C(=O)c3ccc(F)cc3)cc2[nH]1,Potency,[1],0.332 µM (active)
same,Potency,[2],0.935 µM (active)
same,Potency,[4],0.743 µM (active)
same,Potency,[5],1.87 µM (active)
same,Potency,[6],0.935 µM (active)
same,Potency,[7],0.296 µM (active)
same,Potency,[8],0.332 µM (active)
same,Z-AUC,[9],-0.379 (inactive)
same,Z-AUC,[9]; [12],-1.33
same,Z-AUC,[9]; measured here: PEO4 Z-AUC,-1.13
same,Potency,[10]; TFE3-RCC UOK109 viability,1.87 µM (active)
same,z-score,[10]; [13],-1.13
same,z-score,[10]; [14],-1.2
same,z-score,[10]; [15],-0.98
O=C(c1cncc(Br)c1)N1CCC(N2CCCC2)CC1,Potency,[1],inactive
same,Potency,[2],inactive
same,Potency,[3],inactive
same,Potency,[4],inactive
same,Potency,[6],inactive
same,Potency,[7],inactive
same,Potency,[8],inactive
same,Z-AUC,[9],-0.226 (inactive)
same,Z-AUC,[9]; [12],-0.235
same,Z-AUC,[9]; measured here: PEO4 Z-AUC,0.232
same,z-score,[10]; [13],0.796
same,z-score,[10]; [14],0.785
same,z-score,[10]; [15],0.752
CC(=O)c1c(C)c2cnc(Nc3ccc(N4CCNCC4)cn3)nc2n(C2CCCC2)c1=O,Potency,[1],14.8 µM (active)
same,Potency,[2],18.7 µM (active)
same,Potency,[3],18.7 µM (active)
same,Potency,[4],5.9 µM (active)
same,Potency,[5],2.09 µM (active)
same,Potency,[7],20.9 µM (active)
same,Potency,[8],23.5 µM (active)
CC(=O)Nc1sc2c(c1-c1nc3ccccc3s1)CNC2,Potency,[1],14.8 µM (active)
same,Potency,[2],11.8 µM (active)
same,Potency,[3],20.9 µM (active)
same,Potency,[4],14.8 µM (active)
same,Potency,[7],13.2 µM (active)
same,Potency,[8],14.8 µM (active)
NCC(=O)Nc1ccc(-n2nc(C(F)(F)F)cc2-c2ccc3c(ccc4ccccc43)c2)cc1,Potency,[1],16.6 µM (active)
same,Potency,[2],18.7 µM (active)
same,Potency,[3],20.9 µM (active)
same,Potency,[4],20.9 µM (active)
same,Z-AUC,[9],0.362 (inactive)
same,Z-AUC,[9]; [12],-0.764
same,Z-AUC,[9]; measured here: PEO4 Z-AUC,-0.389
CC(C)(O)c1cc2nc(-c3cnc(N)nc3)nc(N3CCOCC3)c2s1,Potency,[1],0.118 µM (active)
same,Potency,[2],0.0833 µM (active)
same,Potency,[3],0.105 µM (active)
same,Potency,[4],0.743 µM (active)
same,Potency,[5],0.0469 µM (active)
same,Potency,[6],0.187 µM (active)
same,Potency,[7],0.0187 µM (active)
same,Potency,[8],0.0662 µM (active)
same,Z-AUC,[9],-1.37 (inactive)
same,Z-AUC,[9]; [12],-1.91
same,Z-AUC,[9]; measured here: PEO4 Z-AUC,-1.8
same,Potency,[10]; TFE3-RCC UOK109 viability,0.0332 µM (active)
same,z-score,[10]; [13],-2.49
same,z-score,[10]; [14],-0.824
same,z-score,[10]; [15],-2.51
CC(C)c1noc(N2CCC(COc3ccc(-c4ccc(S(C)(=O)=O)cc4)nc3)CC2)n1,Potency,[1],2.64 µM (active)
same,Potency,[2],7.43 µM (active)
same,Potency,[3],inactive
same,Potency,[4],4.69 µM (active)
same,Potency,[5],7.43 µM (active)
same,Potency,[6],inactive
same,Potency,[7],1.18 µM (active)
same,Z-AUC,[9],-0.00574 (inactive)
same,Z-AUC,[9]; [12],-0.198
same,Z-AUC,[9]; measured here: PEO4 Z-AUC,1.01
same,z-score,[10]; [13],0.525
same,z-score,[10]; [14],0.308
same,z-score,[10]; [15],0.324
Cc1c(NC(=O)OC[C@@H]2COCCN2)cn2ncnc(Nc3ccc4c(cnn4Cc4cccc(F)c4)c3)c12,Potency,[1],0.0833 µM (active)
same,Potency,[2],1.87 µM (active)
same,Potency,[3],5.26 µM (active)
same,Potency,[7],26.4 µM (active)
same,Z-AUC,[9],-1.36 (inactive) and 1.21 (inactive)
same,Z-AUC,[9]; [12],-0.48 and 1.05
same,Z-AUC,[9]; measured here: PEO4 Z-AUC,-1.04 and 1.11
same,Potency,[10]; TFE3-RCC UOK109 viability,0.118 µM (active)
same,z-score,[10]; [13],-1.82
same,z-score,[10]; [14],-1.81
same,z-score,[10]; [15],-2.05
COc1ccc2c(c1)CC[C@@H](CN(C)CC(=O)O)[C@H]2c1ccccc1,Potency,[1],0.833 µM (active)
same,Potency,[2],1.87 µM (active)
same,Potency,[4],1.66 µM (active)
same,Potency,[5],2.64 µM (active)
same,Potency,[6],8.33 µM (active)
same,Potency,[7],0.662 µM (active)
same,Potency,[8],1.05 µM (active)
NC(=O)c1c(OCc2c(F)cc(Br)cc2F)nsc1NC(=O)NCCCCN1CCCC1,Potency,[1],8.33 µM (active)
same,Potency,[2],10.5 µM (active)
same,Potency,[3],23.5 µM (active)
same,Potency,[4],10.5 µM (active)
same,Potency,[5],23.5 µM (active)
same,Potency,[6],20.9 µM (active)
same,Potency,[7],20.9 µM (active)
same,Z-AUC,[9],0.49 (inactive)
same,Z-AUC,[9]; [12],0.803
same,Z-AUC,[9]; measured here: PEO4 Z-AUC,0.754
Cn1c2cc(S(C)=O)sc2c2cnn(Cc3cccc(N)c3)c(=O)c21 (stereo unspecified),Potency,[1],inactive
same,Potency,[4],inactive
same,Potency,[5],inactive
same,Potency,[6],inactive
same,Potency,[7],inactive
same,Potency,[8],inactive
same,Z-AUC,[9],1.34 (inactive)
same,Z-AUC,[9]; [12],0.817
same,Z-AUC,[9]; measured here: PEO4 Z-AUC,0.912
same,z-score,[10]; [13],0.336
same,z-score,[10]; [14],0.595
same,z-score,[10]; [15],0.401

# Source: PubChem BioAssay (NCATS)
